Compound activity: PubChem BioAssay, National Center for Advancing Translational Sciences (NCATS)
Compounds with a hit are over-represented: about 2.3% of the library has one in this group of screens.
JMJD2E inh: inhibitors of human JMJD2E histone demethylase; JMJD2E catalytic domain, FDH-coupled NADH fluorescence (FDH is formaldehyde dehydrogenase); 230,000 compounds, 1.6% hits; AID 2147; Potency, µM (highest dose often 57.1 µM), actives largely listed as inhibitors; B2RXH2; active means well fitted inhibition curve with a large enough effect, not every such curve was filed as active; inconclusive means small, poorly fitted or top-dose-only effect, or another doubt; inactive means no such curve, though single readings can be large or run the other way; further: nearly all actives have a fitted effect of over 50% in size
Target sequence (B2RXH2 1-337 limits assumed): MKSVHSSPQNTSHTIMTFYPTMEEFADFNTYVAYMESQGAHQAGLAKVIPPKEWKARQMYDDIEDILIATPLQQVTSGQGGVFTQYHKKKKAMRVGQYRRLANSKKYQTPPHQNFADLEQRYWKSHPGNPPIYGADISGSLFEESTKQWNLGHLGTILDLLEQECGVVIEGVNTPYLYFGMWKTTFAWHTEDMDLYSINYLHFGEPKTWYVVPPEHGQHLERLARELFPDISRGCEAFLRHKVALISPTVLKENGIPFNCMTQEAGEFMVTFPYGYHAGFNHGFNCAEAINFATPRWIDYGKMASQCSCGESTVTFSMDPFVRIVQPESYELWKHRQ
Coupling enz: counter-screen for Giardia aldolase inhibitors: coupling enzyme system. coupling enzyme system counterscreen, AmpLite Red fluorescence. activity change, negative = inhibition, % at 58.2 µM, hits read low. 290,000 compounds, 0.67% hits. AID 2472; in the data active means activity change below about -30%
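Compounds tested against the coupling enzymes alone at 57.5 uM final; readout was AmpLite Red fluorescence (525/598 nm) after 20 min at RT.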
GoLoco inh red: inhibitors of human Gai1-RGS12 GoLoco interaction (red fluorophore) | P63096 | Gai1:RGS12 GoLoco peptide FP, rhodamine, 10 min | Potency, µM (titrated, usually from 61.6 µM), usual class: inhibitors | 230,000 compounds, 0.44% hits; active means well fitted inhibition curve with a large enough effect, not every such curve was filed as active; inactive means no such curve, though single readings can be large or run the other way; further: nearly all actives have a fitted effect of over 30% in size
HTT cytoprotect: cytoprotection in Huntington HTT-Q103 PC12 cell model; Potency, µM (top dose mostly 56.4 µM), actives largely listed as activators; 230,000 compounds, 0.14% hits; PC12 HTT-Q103 induced, cytoprotection, ATP luminescence, 40 h; further: nearly all actives have a fitted effect of over 45% in size
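Compounds were screened for protection of PC12 cells against cell death after tebufenozide induction (100 nM final) of mutant Huntingtin exon 1 (Q103) fused to GFP.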
VDR inhibitor: blocks the human vitamin D receptor; Potency, µM, usual class: inhibitors; 400,000 compounds, 0.93% hits; P11473; VDR-SRC2-3 peptide fluorescence polarization, 2 h
Target sequence (P11473 whole entry, looked up): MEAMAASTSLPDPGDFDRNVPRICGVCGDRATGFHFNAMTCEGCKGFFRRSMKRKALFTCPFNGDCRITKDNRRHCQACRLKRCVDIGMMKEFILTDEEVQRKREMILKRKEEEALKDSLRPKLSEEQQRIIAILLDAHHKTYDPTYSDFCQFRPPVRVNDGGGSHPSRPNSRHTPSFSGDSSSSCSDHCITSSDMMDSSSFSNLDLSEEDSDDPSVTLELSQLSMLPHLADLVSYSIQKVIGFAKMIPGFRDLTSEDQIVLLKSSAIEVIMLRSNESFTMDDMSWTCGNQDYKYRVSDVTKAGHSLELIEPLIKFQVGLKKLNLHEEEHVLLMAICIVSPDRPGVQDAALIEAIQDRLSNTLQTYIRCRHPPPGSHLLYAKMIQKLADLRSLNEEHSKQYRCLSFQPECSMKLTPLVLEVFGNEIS
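Fluorescence polarization assay measuring small-molecule disruption of VDR binding to the coregulator peptide SRC2-3. Compounds were pin-transferred (23 nl) into the reagent mix and incubated 2 h at room temperature before reading.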
HttQ103 aggreg: mutant huntingtin aggregation inhibition. AID 1688. Potency, µM (titrated, usually from 46.1 µM), hits mostly inhibitors. PC12 HttQ103-GFP aggregates, Acumen cytometry, 40 h. 220,000 compounds, 1.1% hits; further: nearly all actives have a fitted effect of over 60% in size
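Huntingtin Q103 exon 1–GFP aggregates in induced PC12 cells (100 nM tebufenozide) were quantified by cytometry from lysates, with compounds dosed in titration.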
Each line names hits and unclear results; the compound was inactive in the other large screens; ! = not confirmed by another sample. Unless noted, the call rests on the fitted dose curve; in most records, active means well fitted curve in the direction sought with a large enough effect; inconclusive means small, poorly fitted or top-dose-only effect, or another doubt; inactive means no such curve, though single readings can be large; an effect the other way counts as inactive or inconclusive.

Cc1cccc(C2c3[nH]c4ccccc4c3CCN2Cc2cccn2-c2ncccn2)c1 (stereo unspecified)	JMJD2E inh 32µM (no result: HTT cytoprotect, HttQ103 aggreg)
CC(=O)c1cccc(NS(=O)(=O)c2ccc(N/C=C/C(=O)c3ccc(F)cc3)cc2)c1	none
O=C(COC(=O)/C=C/c1ccccc1[N+](=O)[O-])NC1CCS(=O)(=O)C1 (stereo unspecified)	none
O=S(=O)(c1ccc2c(c1)OCCO2)N1CCC(n2nnc3cc(C(F)(F)F)ccc32)CC1	HttQ103 aggreg 10µM
COc1ccc(OCc2nn3c(Cn4cnc5ccccc54)nnc3s2)cc1	HttQ103 aggreg 25.1µM
COc1ccc(OC2C=CC(C#Cc3ccccc3)OC2CO)cc1 (stereo unspecified)	none (no result: JMJD2E inh, GoLoco inh red, VDR inhibitor, HttQ103 aggreg)
C(=N\NC1=Nc2cccc3cccc1c23)/c1ccccc1	none (no result: HTT cytoprotect)
CC(C)OCCCNC(=S)NNC(=O)c1ccc(Cl)c(Cl)c1	none
COc1ccc2c(c1)c1c(c(=O)n(-c3ccccc3C)c(=O)n1Cc1cccc(C(F)(F)F)c1)n2C	none (no result: JMJD2E inh, Coupling enz, GoLoco inh red, HTT cytoprotect, HttQ103 aggreg)
CCCCCCOc1ccc(N2C(=O)CC(S/C(N)=N/N=C(\C)c3cccs3)C2=O)cc1 (stereo unspecified)	HTT cytoprotect 0.79µM
CCCC(=O)OC(=O)CCC	none (no result: JMJD2E inh, Coupling enz, VDR inhibitor, HttQ103 aggreg)
COc1ccc(O)c(/C=N/NC(=O)c2cc(=O)[nH]c3ccccc23)c1	JMJD2E inh 7.1µM
CCCC(=O)NC(c1ccc(OC)cc1)c1ccc2cccnc2c1O (stereo unspecified)	JMJD2E inh 22µM, HttQ103 aggreg inconclusive
N#Cc1nc(Cc2ccccc2)oc1NCc1cccnc1	none
COc1cc(C2NC(=O)C(C#N)=C(S)N2c2ccccc2)ccc1OC(C)C (stereo unspecified)	VDR inhibitor 35µM
CCOC(=O)c1c(NC(=O)COc2ccc(CC)cc2)sc2c1CCCC2	none (no result: JMJD2E inh, Coupling enz, GoLoco inh red, HTT cytoprotect, HttQ103 aggreg)
COc1ccccc1NS(=O)(=O)c1cc(NC(=O)C(C)C)ccc1N1CCCCC1	VDR inhibitor 79µM
CCOC(=O)CN1C(=O)C(=O)c2cccc(C)c21	Coupling enz -48, HttQ103 aggreg inconclusive
CC(=O)c1cccc(NS(=O)(=O)c2ccc(N/C=C\C(=O)c3ccc(F)cc3)cc2)c1	JMJD2E inh inconclusive, HttQ103 aggreg 10µM (no result: Coupling enz)
c1cncc(-c2nc(N3CCOCC3)c3ccccc3n2)c1	HttQ103 aggreg 0.891µM
CCN(CC)S(=O)(=O)c1cccc(C(=O)N/N=C/c2ccc(O)c(O)c2O)c1	JMJD2E inh 7.94µM, Coupling enz -40.9
CC(C)N=c1scc(-c2cccs2)n1/N=C/c1ccc(O)c(O)c1O	JMJD2E inh 28µM, HttQ103 aggreg inconclusive
COc1ccc(-c2cc3nc(C)c(CCC(=O)N4CCN(c5ccccn5)CC4)c(C)n3n2)c(OC)c1	JMJD2E inh 13µM
CCOC(=O)c1c(NC(=O)C(=O)N/N=C/c2ccccc2O)sc2c1CCCCC2	JMJD2E inh 32µM, HttQ103 aggreg inconclusive
CCCCCCCCCCC1=C(C)C(=O)C(OC)=C(OC)C1=O	Coupling enz -44, VDR inhibitor 40µM! (no result: JMJD2E inh, HttQ103 aggreg)
O=C(c1ccco1)[C@@H]1[C@@H]2C(=O)N(c3ccc(F)cc3)C(=O)[C@@H]2C2c3ccccc3C=CN21 (stereo partly specified)	Coupling enz -40 (no result: VDR inhibitor)
COc1cccc2c1nc(C)c1cc(C)oc12	JMJD2E inh inconclusive
CC(=O)c1ccc(NC(=O)Cn2c(=O)n(Cc3ccco3)c(=O)c3sc4ccccc4c32)cc1	none (no result: JMJD2E inh, Coupling enz, GoLoco inh red, HTT cytoprotect, HttQ103 aggreg)
NC(=O)C1CC2(NC(=O)NC2=O)c2cc(F)ccc2O1 (stereo unspecified)	none (no result: JMJD2E inh, Coupling enz, GoLoco inh red)
COc1ccccc1CN1CC[C@@]2(CCCN(C(=O)c3cnccn3)C2)C1	HTT cytoprotect inconclusive, VDR inhibitor inconclusive (no result: JMJD2E inh, HttQ103 aggreg)
O=C1C=CC(=O)N1CCCCCCN1C(=O)C=CC1=O	VDR inhibitor 3.2µM, HttQ103 aggreg 5µM
C[C@@H](CCc1ccc(O)cc1)NCCc1ccc(O)c(O)c1	JMJD2E inh 20µM (no result: HttQ103 aggreg)
N#Cc1c(Cl)nsc1NC(=O)c1ccccc1	HttQ103 aggreg 4µM
O=S(=O)(c1ccccc1)N1CCC(n2nnc3cc(F)ccc32)CC1	none
O=C(Nc1ccccc1)Nc1ncc([N+](=O)[O-])s1	HttQ103 aggreg 11µM
CN(C)c1ccc(P(=O)(OC2CCCCC2)C(O)c2ccncc2)cc1 (stereo unspecified)	JMJD2E inh 22.4µM
c1ccc(Cc2nn3c(Cn4nnc5ccccc54)nnc3s2)cc1	VDR inhibitor 89.1µM
CCCCN1C(=O)Cc2c1nc(N)c1c(N)nc(N(CCC)CCC)c(C#N)c21	JMJD2E inh inconclusive, VDR inhibitor inconclusive, HttQ103 aggreg inconclusive
COc1ccc(-n2cnc(N)c2C(=O)c2cccc([N+](=O)[O-])c2)cc1	HttQ103 aggreg 8.9µM
O=C(Nc1ccc2c(c1)nc1n2CCN(Cc2ccccc2)C1)c1cccs1	JMJD2E inh inconclusive, HttQ103 aggreg inconclusive
O=C(Nc1ccc([N+](=O)[O-])cc1Cl)c1cc(Cl)cc(Cl)c1O	none (no result: JMJD2E inh, Coupling enz, GoLoco inh red, HTT cytoprotect, HttQ103 aggreg)
CCOc1ccccc1/C=N/NC(=O)c1cccc(S(=O)(=O)N(CC)CC)c1	JMJD2E inh inconclusive, Coupling enz -37.5, HttQ103 aggreg inconclusive
Cc1ccc(NS(=O)(=O)c2cc([N+](=O)[O-])ccc2NNC(=S)Nc2cc(C)ccc2C)c(C)c1	VDR inhibitor inconclusive, HttQ103 aggreg inconclusive
S=C(NCCc1ccccc1)Nc1cnc2ccccc2c1	JMJD2E inh 25.1µM (no result: HTT cytoprotect)
COc1ccc(N2CSC3=C(C#N)C(c4cc(OC)c(OC)cc4OC)CC(=O)N3C2)c(OC)c1 (stereo unspecified)	Coupling enz -48, VDR inhibitor 45µM
CCOc1cc(N2CCOCC2)c(OCC)cc1NC(=O)c1ccc(OC(C)C)cc1	none
Cc1cccc(N2CCN(C(=O)c3cc(S(=O)(=O)N4CCC(C)CC4)cn3C)CC2)c1C	none (no result: JMJD2E inh, Coupling enz, GoLoco inh red, HTT cytoprotect, HttQ103 aggreg)
CCn1c(/C=C/N(C)c2ccccc2)[n+](CC)c2ccc(Cl)cc21	GoLoco inh red 1µM, HttQ103 aggreg 4.47µM
COc1ccc(-n2cnc3cc(C(=O)NC4CCCCCC4)ccc32)cc1	none (no result: JMJD2E inh, Coupling enz, GoLoco inh red, HTT cytoprotect, HttQ103 aggreg)
Cc1ccccc1NC(=O)COC(=O)CCC(=O)c1cccs1	none (no result: JMJD2E inh, Coupling enz, GoLoco inh red, HTT cytoprotect, HttQ103 aggreg)
CCCN(CCC)C(=O)c1cc([N+](=O)[O-])cc2c1-c1ccc([N+](=O)[O-])cc1C2=C(C#N)C#N	JMJD2E inh inconclusive, Coupling enz -32, VDR inhibitor 40µM
